Experimental data: PubChem BioAssay AID463173 (ICCB-Longwood Screening Facility, Harvard Medical School, 2010)
Among all 52,000 compounds or so, about 4,300 (8.3%) were called active. Cut-off read from the data, not from the text of the source: active = survival mostly below about 52% (no sharp cut-off); inactive = mostly above about 56%. The list comes from a sample in which actives are over-represented; it also holds similar structures and randomly drawn compounds.

Tested on: DeltatarO mutant
Test: S. aureus survival, RN4220 and DeltatarO strains – OD600, teichoic acid synthesis inhibitors, primary screen (AID 463173)
Details: S. aureus RN4220 wild type/DeltatarO growth, OD600, 18 h, hits give low values, screened at 18.75 µg/mL (by protocol)

| Structure (SMILES) | survival |
| --- | --- |
| Cc1ccccc1CNC(=O)C(=O)NCC(c1ccco1)S(=O)(=O)c1ccccc1 (stereo not given) | 92% (inactive) |
| COc1ccc(Nc2oc(-c3ccc(COc4ccccc4)o3)nc2C#N)cc1 | 100% (inactive) |
| O=C(CSc1oc(-c2ccccc2)nc1S(=O)(=O)c1ccccc1)c1ccccc1 | 148% (inactive) |
| O=C(Nc1cc(-c2ccccc2)sc1C(=O)O)c1cccc(F)c1 | 38% (active) |
| Cc1ccc2onc(CC(=O)N3CCN(c4cccc(Cl)c4)CC3)c2c1 | 83% (inactive) |
| COc1ccc(-c2cn3c(n2)sc2cc(C(=O)NCCCN4CCCCCC4)ccc23)cc1 | 64% (inactive) |
| Cc1cccc(-c2noc(CNC(=O)c3ccc(C)cc3C)n2)c1 | 37% (active) |
| COc1ccc(N2CCN(C(=O)C3CCN(S(=O)(=O)c4cn(C)cn4)CC3)CC2)cc1 | 69% (inactive) |
| COC(=O)c1ccc(NC(=O)CSc2n[nH]c(CC(C)C)n2)cc1 | 36% (active) |
| CCn1c(CNC(=O)c2ccccc2)n[nH]c1=S | 86% (inactive) |
| CCc1ccccc1NC(=O)c1cc(S(=O)(=O)NCCc2ccc(OC)c(OC)c2)ccc1F | 8% (active) |
| COc1cc(NC(=O)c2noc3c2CC(C)CC3)c(OC)cc1Cl (stereo not given) | 69% (inactive) |
| CCC(Cn1nnc2ccccc2c1=O)NC(=O)Nc1cc(Cl)ccc1OC (stereo not given) | 71% (inactive) |
| COc1ccc(-n2nc3c(N4CCC(C(=O)NCc5ccccc5C)CC4)nnc(C)c3c2C)cc1 | 90% (inactive) |
| Cc1ccc2nc(N3CCC(C(=O)N4CCN(c5cccc(Cl)c5)CC4)CC3)[nH]c2c1 | 68% (inactive) |
| CC(C)CNCC(=O)N(C1CCCCC1)C1CCCCC1 | 116% (inactive) |
| Fc1cccc(NCc2ccccc2-c2nnc(-c3ccccc3Cl)o2)c1 | 110% (inactive) |
| COc1ccc(-n2ccnc(NCc3ccccc3OC)c2=O)cc1 | 89% (inactive) |
| COc1ccc(S(=O)(=O)N2CCC(c3nnnn3-c3ccccc3)CC2)cc1OC | 80% (inactive) |
| CC1CCN(S(=O)(=O)c2ccc3c(ccn3CC(=O)NCc3ccc(N(C)C)cc3)c2)CC1 | 77% (inactive) |
| O=C(NCc1ccccc1Cl)C1CCCN(c2nc3ccccc3n3cccc23)C1 (stereo not given) | 46% (active) |
| Cc1ccc(-n2c(=O)c3c4c(sc3n(CC(=O)C(C)(C)C)c2=O)CCCCC4)cc1C | 89% (inactive) |
| Cc1ccc2c(CC(=O)N(Cc3ccc(N(C)C)cc3)Cc3ccco3)coc2c1C | 45% (active) |
| Cc1ccc(C)c(NC(=O)CSc2nc3ccccc3nc2N2CCOCC2)c1 | 85% (inactive) |

| Structure (SMILES) | survival |
| --- | --- |
| COc1ccc(NC(=O)Cn2c(=O)oc3cc(Cl)ccc32)c(OC)c1 | 91% (inactive) |
| Cc1ccc(-n2nc3c(=O)n(CCCC(=O)NC(C)c4ccccc4)nc(C)c3c2C)cc1 (stereo not given) | 67% (inactive) |
| CCOC(=O)c1c(S(=O)(=O)NCC(=O)Nc2cccc(CC)c2)c(C)n(C)c1C | 84% (inactive) |
| Cc1cccc(Cn2c(SCc3ccc(C(=O)NC4CCCCC4)cc3)nc3ccncc32)c1 | 75% (inactive) |
| CCCCCCC1CCC(C(=O)NC(C(=O)O)C(C)C)CC1 (stereo not given) | 49% (inactive) |
| O=C(Nc1nc2n(n1)C(c1ccccc1)C=C(c1ccc(Cl)cc1)N2)c1ccco1 (stereo not given) | 42% (inactive) |
| CCc1cccc(C)c1NS(=O)(=O)c1ccc2c(c1)CC(C)N2C(=O)C1CC1 (stereo not given) | 88% (inactive) |
| COc1ccc(NC(=O)Cn2c(=O)n(CCCC(=O)NCCc3ccc(C)cc3)c(=O)c3ccccc32)cc1Cl | 97% (inactive) |
| COc1ccc(S(=O)(=O)N(CCc2ccccc2)CC(=O)Nc2cc(Cl)ccc2C)cc1 | 58% (inactive) |
| COCCNC(=O)Cn1nc(N2CCN(c3ccccc3OC)CC2)ccc1=O | 94% (inactive) |
| O=C(NCc1ccccc1Cl)c1ccc2oc(=O)n(Cc3ccccc3)c2c1 | 72% (inactive) |
| CCOc1ccccc1NC(=O)CN(c1cc(C)cc(C)c1)S(=O)(=O)c1c(C)nn(C)c1C | 89% (inactive) |
| Cc1nn(CC(=O)NCc2ccc(N(C)C)cc2)c(=O)c2nn(-c3ccccc3)c(C)c12 | 83% (inactive) |
| Cc1ccc2c(=O)c(C(=O)c3ccc(F)cc3)cn(CC(=O)Nc3ccc4c(c3)OCCO4)c2n1 | 77% (inactive) |
| Cc1oc2ncnc(N3CCCCC3)c2c1C(=O)N1CCN(c2cccc(C(F)(F)F)c2)CC1 | 66% (inactive) |
| COc1ccc(CNC(=O)c2cc3cc4ccc(C)cc4nc3o2)cc1 | 74% (inactive) |
| CCOc1ccccc1NC(=O)Nc1ccc2nc(N3CCN(C)CC3)cc(C)c2c1 | 75% (inactive) |
| COc1ccc(NC(=O)Nc2nnc(C)s2)cc1 | 91% (inactive) |
| CCOc1ccccc1Nc1cc(-c2ccccc2)nc(C)n1 | 60% (inactive) |
| COc1ccc(NC(=O)c2oc3ccccc3c2NC(=O)C2CCCCC2)c(OC)c1 | 74% (inactive) |
| O=C(CSc1nnc(-c2ccccc2Br)n1-c1ccccc1)c1ccc(F)cc1 | 17% (active) |
| O=C(NCCCN1CCN(c2ccccc2F)CC1)c1ccc2nc(CCc3ccccc3)oc2c1 | 87% (inactive) |
| Cc1ccc(CNc2ccc(-c3nc(-c4cccnc4)no3)cc2[N+](=O)[O-])cc1 | 75% (inactive) |
| COc1ccc(Nc2cc(C)nc(-n3nc(C)cc3C)n2)cc1Cl | 81% (inactive) |

| Structure (SMILES) | survival |
| --- | --- |
| Cc1ccc(C)c(N2CCN(C(=O)NCc3noc4ccccc34)CC2)c1 | 51% (inactive) |
| CCCN(C(=O)c1cc2c(=O)[nH]c3ccc(C)cc3c2s1)c1ccc(CC)cc1 | 64% (inactive) |
| Cc1nn(C(=O)c2cccc([N+](=O)[O-])c2C)c(C)c1S(=O)(=O)N1CCOCC1 | 76% (inactive) |
| O=C(CCCN1C(=O)c2cccnc2Oc2ccc(Cl)cc21)NCc1ccc(F)cc1 | 90% (inactive) |
| Cc1cc(C)cc(NC(=O)C2CCN(S(=O)(=O)c3cn(C)cn3)CC2)c1 | 98% (inactive) |
| CCN(Cc1ccccc1)C(=O)CCc1c(C)nc2c(c(C)nn2-c2ccc(C)c(C)c2)c1C | 95% (inactive) |
| CCc1nc2ccc(C(=O)NCc3ccc(N(C)C)cc3)cc2nc1CC | 99% (inactive) |
| CSc1nc2sc3c(c2c(=O)n1-c1ccccc1C)CCCC3 | 97% (inactive) |
| Cc1cc2nc(-c3ccc(OCc4ccccc4Cl)cc3)cc(C(F)(F)F)n2n1 | 25% (active) |
| COc1ccc(-c2cc(C(F)(F)F)n3nc(C)c(-c4ccccc4)c3n2)cc1OC | 69% (active) |
| Cc1cccc(C)c1OCc1cc(=O)n2c3c(sc2n1)CCCC3 | -17% (active) |
| CCOC(=O)c1c(C)oc2ncnc(Nc3ccc(OCC)cc3)c12 | 89% (inactive) |
| Cc1nn(C)c(C)c1CCNC(=O)Nc1ccccc1C(F)(F)F | 6% (active) |
| CCOC(=O)c1c(NC(=O)COc2ccc(OC)cc2)sc(C(=O)N(CC)CC)c1C | 3% (active) |
| CC1CCN(S(=O)(=O)c2ccc(N3CCCCS3(=O)=O)cc2)CC1 | 71% (inactive) |
| Cn1nnnc1SCCCNCc1ccc(-c2cccc(Cl)c2)o1 | 97% (inactive) |
| CCN1CCN(C(c2ccccc2)c2c(O)cc(C)n(CCOC)c2=O)CC1 (stereo not given) | 84% (inactive) |
| O=c1[nH]c2ccc(S(=O)(=O)NC3CCCCC3)cc2[nH]1 | 62% (active) |
| Cc1cc(C)cc(NCc2nnc3n2CCCCC3)c1 | 89% (inactive) |
| Cc1ccc(C)c(CN2C(=O)c3ccccc3S(=O)c3ccc(C(=O)N(C)Cc4ccccc4)cc32)c1 (stereo not given) | 78% (inactive) |
| COC(=O)c1cc(NC(=O)c2ccc(-c3ccc(Cl)cc3Cl)o2)cc(C(=O)OC)c1 | 53% (inactive) |
| Cc1cccc2c1N(Cc1ccccc1OCCC(C)C)C(=O)C2=O | 2% (active) |
| COc1ccc(N2CCN(C(=O)CSc3nnc4c(C)cc5cc6c(cc5n34)OCCO6)CC2)cc1 | 86% (inactive) |
| O=C(NCCc1ccccc1)c1ccc2c(c1)N(Cc1ccc(F)cc1)C(=O)CS2 | 74% (inactive) |

| Structure (SMILES) | survival |
| --- | --- |
| COc1ccc(Cn2c(C(=O)O)c(CNCc3cccc(OC)c3)c3ccc(C)cc32)cc1 | 74% (inactive) |
| CCOC(=O)c1cc(-c2ccc(F)cc2)n(CC(=O)NCc2ccc(OC)cc2)c1C | 75% (inactive) |
| Cc1ccccc1CCNC(=O)c1ccc2c(c1)nc1n2CCC(C)C1 (stereo not given) | 83% (inactive) |
| CC(C)n1c(C(=O)OC(C(=O)NCc2ccco2)c2cccnc2)cc2sccc21 (stereo not given) | 88% (inactive) |
| Cc1cccc(CNS(=O)(=O)c2csc(C(N)=O)c2)c1 | 76% (inactive) |
| CCOc1ccccc1NC(=O)CN1C(=O)CC(c2ccc(C)c(C)c2)=Nc2ccccc21 | 74% (inactive) |
| COc1ccc(-c2cc(C(F)(F)F)nc(SCCC(=O)N3CCN(C)CC3)n2)cc1 | 114% (inactive) |
| Cc1ccc(-c2nc3nc(C)cc(Nc4ccccc4O)n3n2)cc1 | 75% (inactive) |
| COc1ccc(-c2ccc(CCC(=O)O)n2-c2ccc(Cl)cc2C)cc1 | 47% (active) |
| O=C(O)CCC(=O)NCc1ccccn1 | 82% (inactive) |
| CCOc1ccc2nc(N3CCCC(C(=O)NCCc4ccc(C)cc4)C3)sc2c1 (stereo not given) | 64% (inactive) |
| CCc1cccc(NC(=O)Cn2c(=O)n(CCC(=O)NCC3CCCO3)c(=O)c3cc(OC)c(OC)cc32)c1 (stereo not given) | 62% (inactive) |
| COc1cc(C(=O)Nc2nnc(S(=O)(=O)N(C)c3ccccc3)s2)cc(OC)c1OC | 40% (active) |
| O=C(c1ccc(CS(=O)c2ccccc2Cl)o1)N1CCN(c2cccc(C(F)(F)F)c2)CC1 (stereo not given) | 60% (inactive) |
| CCOC(=O)c1c(NC(=O)c2cc(C(C)C)on2)sc(C)c1C | 49% (inactive) |
| NCC1Cc2ccccc2O1 (stereo not given) | 103% (inactive) |
| CCc1nn(CC(=O)N2CCN(c3cccc(OC)c3)CC2)c(=O)c2cc3occc3n12 | 91% (inactive) |
| Fc1ccc2ncc3c(-c4ccccc4)n[nH]c3c2c1 | 83% (inactive) |
| CCN1CCN(Cc2c(O)ccc3oc(C)c(C(=O)Nc4ccc(C)cc4C)c23)CC1 | 92% (inactive) |
| COc1cc(NC(=O)c2cc3cc4ccc(OC)c(Cl)c4nc3s2)cc(OC)c1 | 98% (inactive) |
| Cc1ccc(Cl)cc1NC(=O)C1CCCN(S(=O)(=O)c2c(C)noc2/C=C/N(C)C)C1 (stereo not given) | 51% (inactive) |
| CCCOc1ccc(-c2cccc(NS(=O)(=O)c3cc(OC)ccc3OC)c2)nn1 | 99% (inactive) |
| Cc1ccc(NC(=O)C2CC=CCC2C(=O)N2CCCCC2)cc1 (stereo not given) | 69% (inactive) |
